Measured values: PubChem BioAssay (NCATS)
Inconclusive results are not listed. Unmarked numbers belong to inactive results. Activity calls are given as the source filed them. Calls come from the whole dose curve; as a rule, active = well fitted cell-killing curve with a large enough effect; inconclusive = small, poorly fitted or top-dose-only effect; inactive = flat fitted curve, though single readings scatter.

Experiment: Cellular viability qHTS for adrenocortical cancer (ACC) cell line SW-13 (AID 1963989); note: nearly all actives have a fitted effect of over 65% in size;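 for activity (max response): cells grown in serum-free medium with ITS supplement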
Conditions: SW-13 ACC cells viability, CellTiter-Glo, 48 h; activity (max response): stronger effect = lower value
Procedure, shortened: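 Luminescent ATP read-out (CellTiter-Glo, 20 min at room temperature) measured metabolically competent SW-13 cells after 48 h compound treatment. Final concentrations spanned up to 46 uM; bortezomib served as positive control.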
% is set by controls: 0 for no effect and ±100 for the full control effect; potency is the fitted concentration of half-maximal effect.

Structure (SMILES) | activity (max response) | Potency
O=[N+]([O-])c1ccc(/C=N\O)o1 | -5.61% | 
Clc1ccc2c(c1)Nc1ccccc1S2 | -11.9% | 
CNCCCN1c2ccccc2CCc2ccccc21 |  | 20.6 µM (active)
Cn1ncc(Cl)c1-c1cc(C(=O)N[C@H](CN)Cc2cccc(F)c2)sc1Cl | -8.31% | 
COC(=O)[C@H]1[C@H]2C[C@@H]3c4[nH]c5cc(OC)ccc5c4CCN3C[C@H]2C[C@@H](OC(=O)c2cc(OC)c(OC)c(OC)c2)[C@@H]1OC | -15.6% | 
Cc1cc(O)c(-c2ccc([C@@H](C)CN)cc2)c2c1[nH]c(=O)c1sccc12 | -7.01% | 
CCCCCCCC/C=C/C(=O)O | -1.5% | 
COc1cc2c3c(n(CCCn4ccnc4)c(=O)c2cc1OC)-c1cc2c(cc1C3=O)OCO2 |  | 0.0316 µM (active)
CC(=O)N1CCN(c2ccc(NC(=O)Cc3cnc(-c4ccnc(F)c4)c(C)c3)nc2)CC1 | 4.66% | 
CCC(=O)c1c(O)cc(O)cc1O | -1.99% | 
O=C(O)CNC(=O)c1ncc(-c2cccc(Cl)c2)cc1O | 5.73% | 
OC1CCC([C@H](O)C[C@H]2c3c(F)cccc3-c3cncn32)CC1 (stereo not given in full) | -0.756% | 
CCCCC1C(=O)N(c2ccccc2)N(c2ccccc2)C1=O | -21.3% | 
C=CCN1C[C@H](C(=O)N(CCCN(C)C)C(=O)NCC)CC2c3cccc4[nH]cc(c34)C[C@H]21 (stereo not given in full) | -6.18% | 
CC(=O)[C@H]1CC[C@H]2[C@@H]3C=CC4=CC(=O)CC[C@@]4(C)[C@@H]3CC[C@]12C | -20.4% | 
CC[N+](C)(CC)CCOC(=O)C(O)(c1ccccc1)C1CCCCC1 (stereo not given) | 7.72% | 
CCC(CN)=C(c1ccccc1)c1ccccc1 | -12.8% | 
O=C(CCN1CCN2CCCC2C1)N1c2ccccc2Sc2ccc(Cl)cc21 (stereo not given) | -13.8% | 
CCCNC(=O)c1cn2ncnc(Nc3cc(C(=O)NC4CC4)ccc3C)c2c1C | 7.33% | 
COC(=O)[C@H]1[C@H]2C[C@@H]3c4[nH]c5cc(OC)ccc5c4CCN3C[C@H]2C[C@@H](OC(=O)COc2ccc(OC)cc2)[C@@H]1OC | -9.25% | 

Structure (SMILES) | activity (max response) | Potency
CC(C)=CCC/C(C)=C/CC/C(C)=C/CSc1ccccc1C(=O)O | -19.3% | 
CONC(=O)Nc1ccc(-c2sc3c(c2CN(C)C)c(=O)n(-c2ccc(OC)nn2)c(=O)n3Cc2c(F)cccc2F)cc1 | -5.64% | 
COc1ccnc2c1CCCCC2S(=O)c1nc2ccccc2[nH]1 (stereo not given) | 4.45% | 
CC(C)OC(=O)[C@H](C)N[P@](=O)(OC[C@H]1O[C@@H](n2ccc(=O)[nH]c2=O)[C@](C)(F)[C@@H]1O)Oc1ccccc1 |  | 3.98 µM (active)
Cc1cc(O)c2c(O)c3c(O)cccc3cc2c1 | -2.49% | 
CCOC(=O)Nc1ccc2c(c1)N(C(=O)CCN1CCOCC1)c1ccccc1S2 | -13.5% | 
COc1ccccc1Oc1c(NS(=O)(=O)c2ccc(C(C)(C)C)cc2)nc(-c2ncccn2)nc1OCCO | -3.16% | 
Cc1ccc(C(=O)Oc2ccc(C(O)CNC(C)(C)C)cc2OC(=O)c2ccc(C)cc2)cc1 (stereo not given) | -16% | 
O=C(Nc1cnn2ccc(N3CCC[C@@H]3c3cc(F)ccc3F)nc12)N1CC[C@H](O)C1 | -2.6% | 
Cc1nc(C2CCCCC2)c(-c2ccc(S(N)(=O)=O)c(F)c2)o1 | 16% | 
O=C(c1cc(O)c(O)c(O)c1)c1ccc(O)c(O)c1O | 4.03% | 
O=C(Nc1cccc(C(F)(F)F)c1)c1cccc2cc(Oc3cc(CO)ncn3)ccc12 | 9.86% | 
Cc1cc(CC(=O)O)c(C)n1-c1ccc(Cl)cc1 | 4.84% | 
CC(=O)OCC(=O)[C@H]1CC[C@H]2[C@@H]3CCC4=CC(=O)CC[C@]4(C)[C@H]3CC[C@]12C | 2.66% | 
Cc1ccc(CCn2c3c(c4cc(Cl)ccc42)CN(C)CC3)cn1 | -12.3% | 
N#CCC1(n2cc(-c3ncnc4[nH]ccc34)cn2)CN(C2CCN(C(=O)c3ccnc(C(F)(F)F)c3F)CC2)C1 | -10.7% | 
CCCc1c(OCCCOc2ccc(OCC(=O)O)cc2)ccc(C(C)=O)c1O | -13.7% | 
COc1ccc2nc(NC(=O)Nc3ccccc3)sc2c1 | -20% | 
CCCCCC=CCC=CCCCCCCCC(=O)OCC | -4.47% | 
CCCCCOc1ccc(C2SC(=O)NC2=O)cc1OCC (stereo not given) | -6.25% | 
